The results in this text go back to PubChem BioAssay (NCATS).

Values joined by “and” are separate entries in the source; they are usually repeats but may differ in a detail not shown here. Equal entries are not always repeated. Results filed as inconclusive are left out. Active and inactive are the calls of the source. Unless noted, the rule behind the calls is not given here.

A short description of test [1]: qHTS profiling of the MIPE4 collection as inhibitors of Plasmodium falciparum (3D7) proliferation (AID 743344).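 Note: scaled between DMSO vehicle wells and 0.29 µM artemisinin as full inhibition.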 As to conditions: P. falciparum 3D7 in erythrocytes, SYBR Green DNA fluorescence, 72 h; at 28.5 µM unless noted. A digest of the protocol: (§1)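 Parasite DNA was quantified by SYBR Green I fluorescence (ex 485, em 535 nm) after overnight lysis in saponin/Triton buffer at room temperature. Cultures at 0.3% parasitemia and 2.5% hematocrit were first exposed to compound for 72 h at 37 C; signals were normalised to artemisinin (0.29 uM) and vehicle wells.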
In general terms: In qHTS, concentration-response curves come from the screen itself.

Test [2] is described as follows: qHTS profiling of the MIPE4 collection as inhibitors of Plasmodium falciparum (DD2) proliferation (AID 743345). As to conditions: P. falciparum Dd2 in erythrocytes, SYBR Green DNA, 72 h; at 28.5 µM unless noted. A digest of the protocol: as §1
Test [3] is described as follows: qHTS profiling of the MIPE4 collection as inhibitors of Plasmodium falciparum (DD2) proliferation (Rep 2) (AID 743346). As to conditions: P. falciparum Dd2 in erythrocytes, SYBR Green DNA, 72 h; at 28.5 µM unless noted. A digest of the protocol: as §1
Test [4] can be described thus: High-throughput drug toxicity screening in the BPDCN cell line Cal-1 (AID 1224825). As to conditions: Cal-1 BPDCN cell viability, qHTS; at 45.8 µM (top of the series) unless noted. Summed up: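 Viability of the BPDCN line Cal-1 is measured as ATP-based luminescence (CellTiter-Glo) following 48 h incubation with compounds. Percent activity uses DMSO-treated wells as 100% and 9.2 uM bortezomib as 0%.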

A short description of test [5]: qHTS assay for measurement of the activity of small molecule inhibitors on Zika virus induced Caspase-3 activity in human iPSC derived neural progenitor cells (hNPCs) (AID 1224857; active = well fitted curve in the direction sought with a large enough effect; an effect the other way counts as inactive or inconclusive; note: nearly all actives have a fitted effect of over 65% in size; note: potency is the fitted concentration of half-maximal effect). A digest of the protocol:
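Caspase-3/7 induction by a 6-hour ZIKV infection was quantified with a luminescent Caspase-Glo 3/7 reagent incubated 30 minutes at room temperature. Compounds were preincubated with hNPCs for 1 hour; inhibition was calculated against uninfected and infected control wells.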

Test [6] can be described thus: qHTS assay for measurement of the activity of small molecule inhibitors on Zika virus induced Caspase-3 activity in human astrocytoma cells (AID 1224859; active = well fitted curve in the direction sought with a large enough effect; an effect the other way counts as inactive or inconclusive;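 note: plate controls were ZIKV-infected untreated cells for no effect and uninfected cells for full effect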). A digest of the protocol:
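In SNB-19 cells plated at 250 cells/well and grown 16-20 h, compounds were applied 1 h before ZIKV (2 FFU/cell). Six hours later caspase-3/7 luminescence was recorded.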

The nature of test [7]: qHTS profiling of the MIPE4 collection as inhibitors of Plasmodium falciparum (HB3) proliferation (AID 743347).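 Note: plate controls were DMSO vehicle wells for no effect and artemisinin wells for full effect.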 As to conditions: P. falciparum HB3 in erythrocytes, SYBR Green DNA, 72 h; at 28.5 µM unless noted. A digest of the protocol: as §1
Test [8] is described as follows: High-throughput drug toxicity screening in the BPDCN cell line Gen2.2 (AID 1224824).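 Note: cells exposed to compounds for 48 h before reading.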 As to conditions: Gen2.2 BPDCN cells; at 45.8 µM (top of the series) unless noted. A digest of the protocol: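 Gen2.2 cells, 500 per well in phenol red-free RPMI with 10% FBS, exposed to compounds 48 h at 37 C, 5% CO2; viability by CellTiter-Glo luminescence. Percent activity scaled to DMSO (100%) and 9.2 uM bortezomib final (0%).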

The target of test [9] is T1, Hexokinase-4 (Homo sapiens) + Glucokinase regulatory protein (Homo sapiens) (UniProt P35557+Q14397). The experiment in a line: qHTS assay for inhibitors of recombinant human GCK-GKRP interaction: Diaphorase-coupled assay (AID 743205; active = well fitted curve in the direction sought with a large enough effect; an effect the other way counts as inactive or inconclusive). Summed up: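 Compounds pre-incubated 20 min with substrate, then 10 nM GST-GCK with 10 nM FLAG-GKRP added. GCK activity coupled via G6PDH and diaphorase to resorufin (5 mM glucose, 0.4 mM ATP, 0.15 mM NADP+, pH 7.6), read kinetically over 30 minutes at Ex 525/Em 590 nm.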
T1 sequence (P35557 whole entry, looked up): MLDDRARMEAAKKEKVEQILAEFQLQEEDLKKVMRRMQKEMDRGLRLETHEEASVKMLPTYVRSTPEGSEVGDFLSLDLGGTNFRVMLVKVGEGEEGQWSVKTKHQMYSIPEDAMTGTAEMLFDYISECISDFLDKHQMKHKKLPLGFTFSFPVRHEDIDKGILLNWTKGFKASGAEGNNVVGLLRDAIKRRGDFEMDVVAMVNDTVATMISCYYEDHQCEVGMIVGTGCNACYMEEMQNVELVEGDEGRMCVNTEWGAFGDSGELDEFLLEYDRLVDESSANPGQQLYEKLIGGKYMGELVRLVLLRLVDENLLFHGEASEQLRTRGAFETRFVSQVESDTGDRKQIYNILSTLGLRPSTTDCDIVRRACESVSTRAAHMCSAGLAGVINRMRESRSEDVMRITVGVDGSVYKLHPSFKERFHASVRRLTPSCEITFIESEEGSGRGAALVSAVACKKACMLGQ
T1 sequence (Q14397 whole entry, looked up): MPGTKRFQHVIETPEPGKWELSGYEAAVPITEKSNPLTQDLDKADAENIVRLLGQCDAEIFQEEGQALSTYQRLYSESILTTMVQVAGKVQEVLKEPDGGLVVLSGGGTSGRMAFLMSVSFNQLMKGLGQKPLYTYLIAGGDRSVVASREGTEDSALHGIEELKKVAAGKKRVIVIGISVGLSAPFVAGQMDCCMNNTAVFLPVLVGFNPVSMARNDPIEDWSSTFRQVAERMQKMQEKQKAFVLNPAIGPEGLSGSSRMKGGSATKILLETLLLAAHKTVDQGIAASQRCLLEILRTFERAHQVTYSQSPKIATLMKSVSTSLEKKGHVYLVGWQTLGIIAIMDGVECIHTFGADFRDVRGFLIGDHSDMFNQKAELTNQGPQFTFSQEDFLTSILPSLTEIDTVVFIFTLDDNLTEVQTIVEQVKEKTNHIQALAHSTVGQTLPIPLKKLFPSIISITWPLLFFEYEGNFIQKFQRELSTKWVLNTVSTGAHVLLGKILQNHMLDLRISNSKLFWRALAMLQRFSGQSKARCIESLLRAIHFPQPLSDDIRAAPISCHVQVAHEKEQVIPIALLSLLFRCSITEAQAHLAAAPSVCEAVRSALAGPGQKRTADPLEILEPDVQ

The target of test [10] is T1, Hexokinase-4 (Homo sapiens) + Glucokinase regulatory protein (Homo sapiens). The experiment in a line: qHTS assay for inhibitors of recombinant human GCK-GKRP interaction: ADP-Glo assay (AID 743206; active = well fitted curve in the direction sought with a large enough effect; an effect the other way counts as inactive or inconclusive;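 note: plate controls were DMSO plus enzyme for no effect and no enzyme for full effect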). Summed up: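 Pin-transferred compounds meet a 15 nM GST-GCK/15 nM FLAG-GKRP/2 uM S6P mix (dispense concentrations). ATP is then added to 0.4 mM final with 5 mM glucose, and the reaction runs 60 min at room temperature. ADP is quantified luminescently.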

Test [11] has the same target. The experiment in a line: qHTS assay for inhibitors of recombinant human GCK-GKRP interaction: HTRF assay (AID 743207; active = well fitted curve in the direction sought with a large enough effect; an effect the other way counts as inactive or inconclusive;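 note: 0% = DMSO with GCK present and -100% = DMSO wells lacking GCK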). Summed up: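 HTRF binding of 5 nM GST-GCK and 5 nM FLAG-GKRP with 2 uM S6P in pH 7.1 Hepes buffer (MgCl2, KCl, DTT, Tween 20, BSA). Anti-FLAG XL665 and anti-GST donor added, 60 min at room temperature; 665/615 nm read, normalized to with- and without-GCK controls.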

Test [12] is described as follows: qHTS Screen of the MIPE 4.0 Collection Against Ewings Sarcoma (RDES) (AID 1259252; active = well fitted curve in the direction sought with a large enough effect; an effect the other way counts as inactive or inconclusive;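 note: 100% = DMSO-treated cells and 0% = medium-only wells without cells; nearly all actives have a fitted effect of over 35% in size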). Summed up: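 Here, cells in 5% FBS RPMI were exposed for two days (48 h) to compound dilutions added four hours after plating. ATP-based CellTiter-Glo luminescence measured viability, normalized to vehicle and no-cell blanks.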
Test [13] in a line: qHTS assay for small molecule antagonists of the retinoid-related orphan receptor gamma (ROR-gamma) signaling pathway - cell viability counter screen (AID 720652; active = well fitted curve in the direction sought with a large enough effect in the repeat runs; an effect the other way counts as inactive or inconclusive;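 note: CHO reporter cells with doxycycline-induced ROR-gamma expression; compound exposure lasted 16 hr before ATP read; % is set by controls: 0 for no effect and ±100 for the full control effect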). Summed up:
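CHO RORE-LUC/TET-ROR line, 1,000 cells/well, 37 C 5% CO2 5 hr; cpd or DMSO + doxycycline induction, 16 hr. CellTiter-Glo, 30 min RT, luminescence = ATP content.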

Test [14] can be described thus: qHTS assay for small molecule agonists of the antioxidant response element (ARE) signaling pathway measured by Nrf2-dependant transcriptional activity - cell viability counter screen (AID 720653; active = well fitted curve in the direction sought with a large enough effect in the repeat runs; an effect the other way counts as inactive or inconclusive; note: % is set by controls: 0 for no effect and ±100 for the full control effect). As to conditions: ARE-bla HepG2 viability, CellTiter-Glo ATP luminescence, 16 h; max response: stronger effect = lower value. Summed up: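 ARE-bla HepG2 cells (2,000/well) rested 5 hrs at 37C/5% CO2, then exposed to compounds in DMSO for 16 hrs. Viability was read in the same wells as intracellular ATP by luminescence, 30 min at room temperature after reagent addition.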

A short description of test [15]: qHTS Assay for Identifying Gametocytocidal Compounds (AID 743244; active = well fitted curve in the direction sought with a large enough effect; an effect the other way counts as inactive or inconclusive;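 note: % is set by controls: 0 for no effect and ±100 for the full control effect; actives lower the fluorescent signal which means gametocytes are killed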). As to conditions: P. falciparum 3D7 stage III-V gametocytes, alamarBlue, 72 h; max response: stronger effect = lower value. A digest of the protocol:
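Late gametocytes (III–V), P. falciparum 3D7; 72 h drug, then 24 h alamarBlue; resazurin reduction read by fluorescence.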

Test [16] in a line: qHTS assay for cell viability of HEK293 cells (AID 743288; active = well fitted curve in the direction sought with a large enough effect; an effect the other way counts as inactive or inconclusive; note: % is set by controls: 0 for no effect and ±100 for the full control effect; nearly all actives have a fitted effect of over 50% in size). Particulars: ATP luminescence (CellTiter-Glo), 18 h; max response: stronger effect = lower value. A digest of the protocol: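 Steps: plate 2,000 parental HEK293 cells per well; incubate ≥5 h, 37 C; add compounds in DMSO; incubate 18 h, 37 C; add CellTiter-Glo; wait 30 min at room temperature; read luminescence.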
The nature of test [17]: qHTS assay for cell viability of the p53RE-bla HCT-116 cell line (AID 743292; active = well fitted curve in the direction sought with a large enough effect; an effect the other way counts as inactive or inconclusive; note: % is set by controls: 0 for no effect and ±100 for the full control effect; nearly all actives have a fitted effect of over 55% in size). A digest of the protocol: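 ATP-based luminescent viability (CellTiter-Glo, 30 min RT) after 16 h compound treatment at 37 C of p53RE-bla HCT-116 cells, seeded at 4,000 cells/well and rested 5 h before dosing.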

`CCC(=O)NC[C@H](Cc1ccc(OCCc2nc(-c3ccccc3)oc2C)cc1)NC(C)=CC(=O)c1ccc(C(F)(F)F)cc1`: the parasite growth, % of DMSO control in [1] was determined as 6.82%. In test [2], the parasite growth remaining, % of DMSO control (lower = more inhibition) was found to be 7.84%. Further, in [3], the parasite growth, % of control (lower = inhibition) is 21.5%. Further, in [4], the viability (% of control) is 5.56%. Moreover, the Potency result in test [5] and in test [6] was “inactive” each time.

Consider `CC=CCC(C)C(O)C1C(=O)NC(CC)C(=O)N(C)CC(=O)N(C)C(CC(C)C)C(=O)NC(C(C)C)C(=O)N(C)C(CC(C)C)C(=O)NC(C)C(=O)NC(C)C(=O)N(C)C(CC(C)C)C(=O)N(C)C(CC(C)C)C(=O)N(C)C(C(C)C)C(=O)N1C` (stereo not given), for which the parasite growth, % of DMSO control in [1] stood at 5.34%. Moreover, in test [2], the parasite growth remaining, % of DMSO control (lower = more inhibition) turned out to be 6.98%. The molecule also had a parasite growth, % of control (lower = inhibition) in test [3] of 13.2%. Besides, the growth, % of control in [7] worked out at 4.04%. The same molecule returned a cell viability, % of control (lower = more cytotoxic) in [8] of 8.39%.

The molecule `NC(=O)c1cnc(-c2ccc(C3(N)CCC3)cc2)c(-c2ccccc2)c1` gave a parasite growth, % of DMSO control in test [1] of 55.3%. Besides, the parasite growth remaining, % of DMSO control (lower = more inhibition) in [2] stood at 65.3%. This molecule also had a parasite growth, % of control (lower = inhibition) in test [3] of 30%. In [4], the viability (% of control) worked out at 67%. In addition, the Potency entry in [5] and in test [6] was “inactive” each time.

`COc1cccc(-c2cc(=O)c3ccccc3o2)c1N`: the result in test [9], in [10] and in test [11] was inactive. In test [1], the parasite growth, % of DMSO control is 73.4%. The parasite growth remaining, % of DMSO control (lower = more inhibition) in test [2] was determined as 91.1%. This molecule also showed a parasite growth, % of control (lower = inhibition) in [3] of 87.6%. Moreover, in [7], the growth, % of control amounted to 60%. Besides, the viability (% of control) in test [4] came to 9.08%. Moreover, the Potency in [5] is 18.7 µM (active). For the same molecule, in test [12], the Potency entry is “inactive”.

As to `CCn1cc(C(=O)O)c(=O)c2ccc(C)nc21`, the Potency result in [13], in test [17] and in test [6] was “inactive” each time. Besides, the max response in test [14] is 11.7% (inactive) and 3.46% (inactive); in test [15], 5.72% (inactive) and 15.6% (inactive); in [16] it was 1.7% (inactive) and -2.87% (inactive). The viability (% of control) in test [4] amounted to 113%.

In [1], `CC1(C)CCC[C@@]2(C)[C@@H]1CC[C@@]1(C)OC(=O)C[C@H]21` showed a parasite growth, % of DMSO control of 81.6%. For the same molecule, the parasite growth remaining, % of DMSO control (lower = more inhibition) in test [2] came to 136%. Further, in [3], the parasite growth, % of control (lower = inhibition) amounted to 56.5%. The viability (% of control) in test [4] worked out at 102%. Also, the Potency result in [5] and in [6] was “inactive” each time.
